This passage reports growth results from PubChem BioAssay (NCI).

The panel holds about 83,000 compounds, 20% with a hit somewhere; the sample as a whole holds those more often.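 Activity criterion: percent growth below 10, measured after cells in 96-well plates were exposed to a single compound concentration for 48 hours.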 Unmarked numbers belong to inactive results. Active and inactive are the calls of the source.

Common to all, as to experiment: NCI-60 one-dose screen, 48 h (100 = growth as untreated, 0 = no growth, -100 = all killed)
What all share (conditions): 10 µM unless noted

Test [1] has as its system SK-MEL-2 melanoma.
The test system of test [2] is EKVX NSCLC.
Test [3] deals with SN12C renal.
The test system of test [4] is UO-31 renal.
Test [5] has as its system TK-10 renal.
Test [6] has as its system ACHN renal.
Test [7] concerns CAKI-1 renal.
Test [8] concerns A498 renal.
Test [9] has as its system MOLT-4 leukemia.
Test [10] relates to SR leukemia.
Test [11] relates to OVCAR-8 ovarian.
The subject of test [12] is OVCAR-5 ovarian.
Test [13] has as its system OVCAR-4 ovarian.
Test [14] concerns SK-OV-3 ovarian.
The subject of test [15] is IGROV1 ovarian.
For test [16], the system named is OVCAR-3 ovarian.
In test [17] the test system is HS 578T breast.
The test system of test [18] is NCI/ADR-RES ovarian.
Test [19] concerns CCRF-CEM leukemia.
Test [20] has as its system RPMI-8226 leukemia.

With `CCN1CCN(Cc2ccc(NC(=O)Nc3ccc(-n4ccc5c(NC(=O)c6ccccc6)nccc54)cc3)cc2C(F)(F)F)CC1`, the growth was -31.5% (active) in test [1]; 87.4% in test [2]; 58.3% in [3]; -48.6% (active) in test [4]; 25.5% in test [5]; -46.3% (active) in test [6]. In addition, the growth was 47.3% in test [7]; 105% in test [8]; -32.8% (active) in [9]; -30.9% (active) in test [10]; -28.5% (active) in [11]; 30.7% in [12]. Also, the growth in test [13] was 78.8%; in test [14], 62.7%; in [15], 43.9%; in test [16], -51.9% (active); in test [17], 74.1%; in test [18], 27.8%.

Turning to `O=C(Nc1cccc(C2=NCCN2)c1)c1ccc(N=Nc2ccc(C(=O)Nc3cccc(C4=NCCN4)c3)cc2)cc1`, the growth is 56.6% in test [1]; 62.6% in test [2]; 49.9% in test [3]; 72.8% in test [4]; 40.2% in test [5]; 52.4% in test [6]. In addition, the growth in [7] is 90.7%; in test [8] it was 66.3%; in test [9], 80.9%; in test [10], 87.5%; in test [11] it was 37.5%; in [12], 76.6%. For the same molecule, the growth is 77.3% in test [14], 58.8% in test [15], 77.4% in test [16] and 65.2% in test [17].

For the molecule `NC(=S)N1N=C(c2ccc(Cl)cc2)CC1c1cc2ccccc2[nH]c1=O` (stereo not drawn), the growth was 103% in [1]; 109% in test [2]; 104% in [3]; 82.7% in test [4]; 109% in test [5]; 107% in test [6]. Besides, the growth is 114% in test [7]; 89.5% in test [8]; 72.5% in test [9]; 82.4% in [10]; 111% in [11]; 108% in test [12]. Besides, the growth in test [13] is 100%; in test [14] it was 104%; in test [15], 101%; in [16], 119%; in [17], 112%; in test [18] it was 108%.

Take `O=C(/C=C/c1ccccc1)c1c[nH]c2ccccc2c1=O`: the growth in test [1] is 95.5%; in [2] it was 36.3%; in [3], 8.29% (active); in test [4], 4.93% (active); in test [5] it was 22.5%; in test [6], 11.6%. In addition, the growth is 4.66% (active) in [7]; -12.2% (active) in test [19]; 9.81% (active) in test [9]; 10.8% in test [10]; -15.9% (active) in test [20]; -13.3% (active) in [11]. Also, the growth was 3.5% (active) in test [12]; 42.1% in [13]; 11.6% in test [14]; -11.5% (active) in test [15]; -60.9% (active) in test [16]; -18.8% (active) in test [17]. Further, the growth in [18] is 0.29% (active).

With `Cc1cccc(N=NC(=S)NNc2cccc(C)c2)c1`, the growth is 111% in [1]; 98.3% in [2]; 102% in [3]; 81.6% in [4]; 136% in test [5]; 92.1% in [6]. For the same molecule, the growth in [7] is 94.5%; in test [19] it was 86.6%; in test [9], 98.4%; in test [10] it was 107%; in test [20], 96.4%; in [11] it was 108%. For the same molecule, the growth in test [12] is 111%; in test [13] it was 101%; in [14], 105%; in [15] it was 92.4%; in test [17], 116%; in test [18], 113%.

In the case of `CCNCCCn1c2c(c3ccc(Cl)cc3c1=O)C(=O)c1cc(OC)cnc1-2`, the growth was 77.1% in test [1]; 53.4% in [2]; 27.6% in test [3]; 10.3% in test [4]; 39.9% in [5]; 8.64% (active) in test [6]. Also, the growth in test [7] is 39.9%; in test [19], -37.3% (active); in [9], -34% (active); in test [10] it was -63.6% (active); in [20], -48.8% (active); in test [11] it was -30.7% (active). The growth in test [12] is -11.9% (active); in test [13], 52.2%; in [14], -11% (active); in test [15], 44.7%; in test [16], 39.1%; in test [17], 58.8%. Also, the growth in [18] was 35.5%.

With `COc1ccc(-c2cc(C(=O)Nc3ccc(C)cc3)nc3[nH]c(=O)sc23)cc1`, the growth in test [1] is 29.2%; in [2], 73.3%; in test [3] it was 58.2%; in test [4] it was 58.3%; in [5], 61.1%; in test [6], 90.2%. In addition, the growth was 60.6% in test [7]; 71.1% in [19]; 81.5% in test [9]; 76.8% in test [10]; 47.2% in [20]; 77.1% in test [11]. The growth in test [12] is 100%; in test [13], 71.7%; in test [14] it was 68.4%; in [15], 70.3%; in test [16], 80.1%; in [17], 74.1%. Besides, in test [18], the growth is 78.3%.

As to `C=C(C)[C@@H]1CC[C@]2(C(=O)NS(=O)(=O)c3ccccc3)CC[C@]3(C)[C@H](CC[C@@H]4[C@@]5(C)CC[C@H](OC(=O)NS(=O)(=O)c6ccccc6)C(C)(C)[C@@H]5CC[C@]43C)[C@@H]12`, the growth in test [1] was -6.1% (active); in [2], 27.5%; in test [3], 13%; in test [4] it was 8.04% (active); in test [5], 24%; in [6], 14.6%. The growth in [7] was 24.8%; in [8] it was -2.66% (active); in test [20], -55.3% (active); in test [11] it was 18.4%; in [12], 15.5%; in [13], 38.1%. Further, the growth is 29.7% in test [14]; 17.6% in [15]; -31.3% (active) in [16]; 14.5% in test [17]; 17.1% in test [18].

For the molecule `COc1cnc2c(c1)C(=O)c1c-2n(CCCN2CCCC2)c(=O)c2cc(Cl)ccc12`, the growth in [1] is 65.2%; in test [2] it was 46.6%; in test [3], 27.5%; in [4] it was 15.9%; in [5], 39.4%; in test [6] it was 7.7% (active). Besides, the growth was 42.4% in [7]; -38.1% (active) in test [19]; -24.4% (active) in test [9]; -42.9% (active) in [10]; 20.3% in test [20]; 26.1% in [11]. For the same molecule, the growth in test [12] was 64.8%; in test [13] it was 45.4%; in test [14], 19.6%; in [15], 39.4%; in [16], 55%; in [17], 49.1%. Moreover, the growth in test [18] is 35.1%.
